# Where a name gives a salt, the structure may show the parent alone.
# Tested on: Danio rerio larvae (5 dpf)
# Test: combined optomotor response (time in upper well half, down vs up moving lines, periods 7-14) minus DMSO control (percentage points); higher = stronger optomotor response than DMSO larvae
# Conditions: 10 µM; exposure time: 3 h pre-incubation + 3 h imaging
# Method: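 Wild-type 5 dpf zebrafish larvae (n=48 per drug, 96-well plates, 28.5 °C) were exposed to Tocris FDA-approved library compounds at 10 µM (0.1% DMSO) for 3 h before and 3 h during imaging. Images were taken every 6 s during visual and acoustic stimuli, and larvae were tracked with Z-LaP Tracker. Each measure is the treated-group mean minus the DMSO control mean (n=844), in percentage points. This mapping covers compounds with 5-character plate codes.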
row,Compound,combined optomotor response
1,CC(C)OC(=O)C(C)(C)Oc1ccc(C(=O)c2ccc(Cl)cc2)cc1 [Fenofibrate],2.45
2,Cc1cc2c(s1)Nc1ccccc1N=C2N1CCN(C)CC1 [Olanzapine],8.87
3,OC(c1cc(C(F)(F)F)nc2c(C(F)(F)F)cccc12)C1CCCCN1 (stereo unspecified) [Mefloquine hydrochloride],-2.6
4,CC(=O)Oc1cc2c(s1)CCN(C(C(=O)C1CC1)c1ccccc1F)C2 (stereo unspecified) [Prasugrel],6.75
5,CNCc1ccc(-c2[nH]c3cc(F)cc4c3c2CCNC4=O)cc1 [Rucaparib camsylate],4.21
6,CN(C)C(=N)NC(=N)N [Metformin hydrochloride],8.63
7,CC(C)(C(=O)O)c1ccc(C(O)CCCN2CCC(C(O)(c3ccccc3)c3ccccc3)CC2)cc1 (stereo unspecified) [Fexofenadine hydrochloride],3.85
8,NS(=O)(=O)c1cc2c(cc1Cl)NC(C1CC3C=CC1C3)NS2(=O)=O (stereo unspecified) [Cyclothiazide],0.296
9,CC(C)COCC(CN(Cc1ccccc1)c1ccccc1)N1CCCC1 (stereo unspecified) [Bepridil hydrochloride],8.48
10,C[C@H]1O[C@H](O[C@H]2[C@H](O)[C@@H](O)[C@@H](O[C@H]3[C@H](O)[C@@H](O)C(O)O[C@@H]3CO)O[C@@H]2CO)[C@H](O)[C@@H](O)[C@@H]1N[C@H]1C=C(CO)[C@@H](O)[C@H](O)[C@H]1O (stereo partly specified) [Acarbose],3.82
11,CN(C)CCc1c[nH]c2ccc(C[C@H]3COC(=O)N3)cc12 [Zolmitriptan],5.82
12,COc1cc([C@@H]2c3cc4c(cc3[C@@H](O[C@@H]3O[C@@H]5CO[C@@H](C)O[C@H]5[C@H](O)[C@H]3O)[C@H]3COC(=O)[C@H]23)OCO4)cc(OC)c1O [Etoposide],4.51
13,COCCc1ccc(OCC(O)CNC(C)C)cc1 (stereo unspecified) [Metoprolol tartrate],1.91
14,O=C(O)C[C@H](O)C[C@H](O)/C=C/c1c(C2CC2)nc2ccccc2c1-c1ccc(F)cc1 [Pitavastatin calcium],8.14
15,O=c1n(CCCN2CCN(c3cccc(Cl)c3)CC2)nc2ccccn12 [Trazodone hydrochloride],2.35
16,NC(=O)OCC(COC(N)=O)c1ccccc1 [Felbamate],-0.92
17,OCCN1C[C@H](O)[C@@H](O)[C@H](O)[C@H]1CO [Miglitol],5.48
18,OCc1cc(C(O)CNCCCCCCOCCCCc2ccccc2)ccc1O (stereo unspecified) [Salmeterol xinafoate],0.619

row,Compound,combined optomotor response
1,COc1ccccc1Oc1c(NS(=O)(=O)c2ccc(C(C)(C)C)cc2)nc(-c2ncccn2)nc1OCCO [Bosentan],1.31
2,Clc1ccc2nsnc2c1NC1=NCCN1 [Tizanidine hydrochloride],1.65
3,N#Cc1ccc2[nH]cc(CCCCN3CCN(c4ccc5oc(C(N)=O)cc5c4)CC3)c2c1 [Vilazodone hydrochloride],-6.69
4,CCc1nc(N)nc(N)c1-c1ccc(Cl)cc1 [Pyrimethamine],7.22
5,CNC(=O)c1cc(Oc2ccc(NC(=O)Nc3ccc(Cl)c(C(F)(F)F)c3)cc2)ccn1 [Sorafenib],-1.64
6,CCCCCCCN(CC)CCCC(O)c1ccc(NS(C)(=O)=O)cc1 (stereo unspecified) [Ibutilide hemifumarate],5.81
7,O=C1CCc2ccc(OCCCCN3CCN(c4cccc(Cl)c4Cl)CC3)cc2N1 [Aripiprazole],1.74
8,CCCC1O[C@@H]2C[C@H]3[C@@H]4CCC5=CC(=O)C=C[C@]5(C)[C@H]4[C@@H](O)C[C@]3(C)[C@]2(C(=O)CO)O1 (stereo partly specified) [Budesonide],2.27
9,COc1cc2nccc(Oc3ccc(NC(=O)C4(C(=O)Nc5ccc(F)cc5)CC4)cc3)c2cc1OC,0.162
10,COc1cc(N)c(Cl)cc1C(=O)NC1CCN(CCCOc2ccc(F)cc2)CC1OC (stereo unspecified) [Cisapride],4.72
11,CCCc1nn(C)c2c(=O)[nH]c(-c3cc(S(=O)(=O)N4CCN(C)CC4)ccc3OCC)nc12 [Sildenafil citrate],-0.855
12,C#CCN[C@@H]1CCc2ccccc21 [Rasagiline mesylate],6.3
13,CNS(=O)(=O)Cc1ccc2[nH]cc(CCN(C)C)c2c1 [Sumatriptan succinate],-0.931
14,CC[C@H]1OC(=O)[C@H](C)[C@@H](O[C@H]2C[C@@](C)(OC)[C@@H](O)[C@H](C)O2)[C@H](C)[C@@H](O[C@@H]2O[C@H](C)C[C@H](N(C)C)[C@H]2O)[C@](C)(O)C[C@@H](C)CN(C)[C@H](C)[C@@H](O)[C@]1(C)O [Azithromycin],-4.55
15,N#C[C@@H]1C[C@@H]2C[C@@H]2N1C(=O)[C@@H](N)C12CC3CC(CC(O)(C3)C1)C2 [Saxagliptin hydrochloride],-2.67
16,CC(=O)Nc1ccc(O)cc1 [Acetaminophen],0.558
17,CN[C@H]1CC[C@@H](c2ccc(Cl)c(Cl)c2)c2ccccc21 [Sertraline hydrochloride],-6.63
18,COc1ccccc1OCC(O)CN1CCN(CC(=O)Nc2c(C)cccc2C)CC1 (stereo unspecified) [Ranolazine dihydrochloride],10.9

# Reference: the supplement of paper PMC9950053
